Source: PubChem BioAssay
Rows were chosen to be rich in hits. Some 6% of all compounds tested hit in one or more screens of this group.
D1 antag: blocks dopamine activation of the human D1 receptor; P21728; HEK293 TREx D1 cells, calcium flux, dopamine EC80; stronger effect = lower value; activity change, negative = inhibition, % at 10 µM; 360,000 compounds, 3.2% hits; in the data active means activity change below about -30%
Target sequence (P21728 whole entry, looked up): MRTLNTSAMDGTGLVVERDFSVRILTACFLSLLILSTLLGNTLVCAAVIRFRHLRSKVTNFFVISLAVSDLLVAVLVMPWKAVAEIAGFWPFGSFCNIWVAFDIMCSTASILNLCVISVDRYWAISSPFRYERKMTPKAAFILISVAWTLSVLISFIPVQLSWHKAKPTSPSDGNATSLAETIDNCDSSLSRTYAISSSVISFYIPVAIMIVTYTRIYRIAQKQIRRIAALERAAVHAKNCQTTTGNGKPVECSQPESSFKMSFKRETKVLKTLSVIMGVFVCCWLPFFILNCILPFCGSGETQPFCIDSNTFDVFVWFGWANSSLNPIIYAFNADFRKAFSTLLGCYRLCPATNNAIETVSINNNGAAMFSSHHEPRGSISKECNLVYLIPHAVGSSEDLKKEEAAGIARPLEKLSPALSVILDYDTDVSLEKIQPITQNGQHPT
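Calcium flux readout: force-coupled, inducible Hek293 Trex D1 line, cells induced overnight at 30 C with tetracycline, dye-loaded 30–90 min at RT. Antagonism scored against EC80 dopamine challenge given 180 s after compound.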
D1 agonist: activates the human D1 dopamine receptor. P21728. HEK293 T-REx D1 cells, calcium flux, agonist mode. activation, % at 2 µM. 360,000 compounds, 1% hits. AID 504660; in the data active means activation above about 30%
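Inducible HEK293 T-REx D1 cells, force-coupled to calcium signalling, were plated at 4000 cells/well with tetracycline and held overnight at 30 C. After no-wash calcium dye loading, compound-evoked calcium rise over 180 s flagged agonists.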
D3 antag: antagonists of human D3 dopamine receptor; D3R cells, DiscoveRx beta-arrestin luminescence, antagonist mode; stronger effect = lower value; max response, negative = inhibition, %; P35462; AID 652054; 360,000 compounds, 2.5% hits; in the data active means max response below about -50%; inconclusive means no clear call, values can overlap the other calls
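Cells expressing the human receptor were seeded at 1500 cells/well, incubated overnight at 37 degrees C in 5% CO2, then exposed to library compounds with dopamine controls for 90 minutes at 37 degrees C before luminescent detection.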
DRD3 agonist: activates the human D3 dopamine receptor; P35462; D3R DiscoveRx beta-arrestin cells, luminescence, 90 min; max activation, %; 410,000 compounds, 0.58% hits; in the data active means max activation above about 30%
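Agonist mode: compounds and dopamine controls were applied to plated cells for 90 min at 37 degrees C after an overnight attachment at 1500 cells/well. Luminescent read-out followed 30 - 60 minutes at room temperature with DiscoveRx detection reagent.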
D1 potentiator: human D1 dopamine receptor positive modulation; 360,000 compounds, 0.036% hits; AID 504651; potentiation, % at 10 µM; HEK293 TREx D1 cells, calcium flux, dopamine EC20 potentiation; P21728; in the data active means potentiation above about 30%
Numbers stand for hits; n = inactive; u = inconclusive; x = no result shown; ! = not confirmed by another sample.

SMILES	D1 antag	D1 agonist	D3 antag	DRD3 agonist	D1 potentiator
O=C(c1ccc(CS(=O)Cc2ccccc2Cl)o1)N1CCN(c2ccccn2)CC1 (stereo not drawn)	n	n	n	n	n
COc1cc(C=O)c(Br)cc1OC1CCCC1	n	n	n	n	n
COc1cccc(-c2nc3c(c(=O)[nH]c(=O)n3Cc3ccccc3)n2CCO)c1OC(F)F	-43	n	n	n	n
CCS(=O)(=O)N1CCN(C(=O)c2ccc3nc(C)c(N(C)C(=O)CCc4ccccc4)n3c2)CC1	x	x	n	n	x
CCn1c(C)c(C)c2cc(C(=O)NCc3ccc(OC)cc3OC)ccc21	n	n	x	n	n
COc1ccc(/C=C(\NC(=O)c2ccc(OC)cc2)C(=O)NC(CCSC)C(=O)O)cc1 (stereo not drawn)	n	n	n	n	n
CC(C)(C)c1ccc(S(=O)(=O)N2CCC(c3ccncc3)CC2)cc1	n	n	x	n	n
CCCCn1nnnc1C(CC)N1CCN(C/C=C/c2ccccc2)CC1 (stereo not drawn)	x	x	-68	n	x
COc1ccccc1NC(=O)C1CCN(C(=O)c2sc3nc[nH]c(=O)c3c2C)CC1	n	n	x	n	n
C[C@H](c1ccccc1)N1C[C@H](COCc2ccccc2)Oc2cc(N3CC[C@@H](O)C3)ccc2S1(=O)=O	x	x	n	n	x
CN(C)S(=O)(=O)c1ccc(-c2csc(N/N=C/c3ccco3)n2)cc1	n	n	n	n	n
Cc1c(C(=O)NCc2ccc(Cl)c(Cl)c2)sc(=O)n1Cc1ccc(C(=O)N(C)C)cc1	x	x	n	n	x
COc1cccc(-c2ccc(NC(=O)C3CCCN(Cc4cnn(C)c4)C3)cc2)c1 (stereo not drawn)	n	32	n	n	n
CCN1C(=O)/C(=C/c2cn(C)nc2C)SC1=S	n	n	n	n	n
CC(C)CCNC(=S)Nc1ccc([N+](=O)[O-])cc1	-45.6	34.3	n	n	n
CCn1c(=O)c(CCC(=O)NCCN2CCOCC2)c(C)c2c(C)nn(-c3cccc(C)c3)c21	n	n	n	n	n
CC(C)(C)C(=O)c1c(N)[nH]c(C(=O)c2ccccc2)c1-c1cc2ccccc2nc1Cl	x	x	n	n	x
N#C/C(=C(/O)c1ccc2c(c1)OCO2)c1nc2cc(C(F)(F)F)ccc2s1	-41	n	u	n	n
Cc1cccc(C(=O)N2CCc3cc(CNC(=O)c4ccnn4C)ccc32)c1	-36	n	x	n	n
CCN(CC)C(=O)Cn1c(=O)n(CCCCCC(=O)NCc2ccccc2Cl)c(=O)c2sccc21	n	n	x	n	n
O=C(Nc1ccc(Oc2ccc(NC(=O)c3ccco3)c(NC(=O)c3ccco3)c2)cc1)c1ccco1	n	n	-92.6	n	n
COc1ccc(/C=C2\CC/C(=C\c3ccc(OC)cc3OC)C2=O)c(OC)c1	n	54	n	n	n
CCN(CC)CCOc1ccccc1OC	n	n	n	n	n
O=C(Nc1ccccc1Br)N1CCN2CCCCC2C1 (stereo not drawn)	n	n	x	n	n
COc1ccc(S(=O)(=O)N(CCc2ccccc2)CC(=O)Nc2cccc(OC)c2)cc1	-31.2	30.9	x	n	n
SMILES	D1 antag	D1 agonist	D3 antag	DRD3 agonist	D1 potentiator
O=C1C=CC(=O)N1	n	n	-83	n	n
Cc1csc(NC(=O)CSc2nncn2C)n1	n	n	-63	n	n
Cc1ccc(NC(=O)COc2ccccc2)c(NC(=O)c2ccccc2C)c1	x	x	n	n	x
CCC1CCCCN1CCCNC(=O)c1cn(CC)c2ccc(S(=O)(=O)N(C)C3CCCCC3)cc2c1=O (stereo not drawn)	-38.2!	n	n	n	n
O=C(O)CCN1C(=O)CC(N2C(=O)/C(=C/c3ccc(Cl)cc3)SC2=S)C1=O (stereo not drawn)	n	n	n	31	n
O=C1Cc2cc(NS(=O)(=O)c3ccc(Cl)cc3)cc3c2N1CCC3	n	n	n	n	n
CCOC(=O)C1=C(COC(=O)c2ccc(OC)c(OC)c2OC)NC(=O)NC1C (stereo not drawn)	-44	n	n	n	n
CCOc1ccc(CN2C(=O)C(=O)c3cccc(C)c32)cc1OC	n	n	x	n	n
Cc1cc(C)nc(NC(=O)/C=C/c2ccc(Cl)cc2Cl)c1	n	n	n	n	n
Cc1ccc(NS(=O)(=O)c2ccc(-n3cccn3)cc2)cc1C	n	n	n	n	n
OCCNCCOCCOc1ccccc1-c1ccccc1	n	n	n	n	n
CCc1cccc(OCC(=O)Nc2ccc(C)c(S(=O)(=O)N3CCCCCC3)c2)c1	n	33	n	n	n
COC(=O)c1ccc(NC2CC(=O)N(c3ccccc3C)C2=O)cc1 (stereo not drawn)	-33	n	n	n	n
